According to PubChem BioAssay AID932 (The Scripps Research Institute Molecular Screening Center, 2007):
Out of some 200,000 compounds screened, about 5,100 (2.5%) were called active.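 The calls were made as follows: active = activation above the screen-wide mean activation plus 3 SD (cut at about 130% in these data); inactive = the rest.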 This excerpt belongs to a sample that is enriched for actives. Where a SMILES comes first, the peptide text is derived from it. The star is where a group is joined. OPac = O=C(CO*)c1ccccc1; Bz = O=C(c1ccccc1)*

Assay: potentiators of IFN-gamma driven STAT1 reporter – cell-based, HTS, luciferase reporter, primary screen (AID 932);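 also: raw ratio to IFN-gamma control signal so 100% means no change and 0% no light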
Conditions: NIH 3T3 STAT1-luciferase reporter, luminescence, at 5.5 µM, active compounds read high, 100% = IFN-gamma alone, no compound

| Compound | activation (% of control) |
| --- | --- |
| Cn1cc(CN2CCC(C(O)CCc3ccccc3)CC2)c(-c2ccccc2F)n1 (stereo unspecified) | 97.4% (inactive) |
| CCCC(=O)N1c2ccc(-c3csc(N)n3)cc2CC1C (stereo unspecified) | 150% (active) |
| COC(C(=O)Nc1ccc(S(=O)(=O)Nc2ccc(C)c(C)c2)cc1)c1ccccc1 (stereo unspecified) | 108% (inactive) |
| Cc1ccc(C)c(NC(=S)NNC(=O)c2csc(C)c2)c1 | 97.8% (inactive) |
| COc1cccc(CNC(=O)CCN2C(=S)NC(C)(C)CC2C)c1 (stereo unspecified) | 100% (inactive) |
| CCc1cc2c(=O)c(-c3nc4ccccc4n3C)c(CCCC(=O)O)oc2cc1OC(=O)C(C)(C)C | 90.5% (inactive) |
| Clc1ccc(-c2cc(C3CCNCC3)[nH]n2)c(Cl)c1 | 135% (active) |
| COC(=O)c1cc(NC(=O)C2C3C=CC(C3)C2C(=O)O)cc(C(=O)OC)c1 (stereo unspecified) | 101% (inactive) |
| Cc1ccc(NC(=O)c2sccc2C)cc1[N+](=O)[O-] | 138% (active) |
| COc1ccc(C(=O)Nc2ccc(S(=O)(=O)NC(C)C)cc2)cc1 | 93.8% (inactive) |
| O=C(CC(=O)N/N=C\c1ccc(F)cc1)NCCc1ccccc1 | 100% (inactive) |
| CN(C)C(=O)CSc1n[nH]c(-c2ccco2)n1 | 101% (inactive) |
| CN1CCN(c2ccc(NC(=O)c3ccc4c(c3)OCCO4)cc2Cl)CC1 | 144% (active) |
| CCOC(=O)N/N=C/c1cccnc1 | 102% (inactive) |
| CCNC(=O)CC1C(=O)N(c2ccc(OC)cc2)C(=S)N1CCc1ccncc1 (stereo unspecified) | 105% (inactive) |
| O=C(Nc1cccc(Cl)c1)OCc1ccccn1 | 130% (active) |
| Cc1ccc(NC(=O)c2oc(=O)c3ccccc3c2-c2ccccc2)c(C)c1 | 97.1% (inactive) |
| COc1cc(OC)cc(-c2nnc(SCC(=O)Nc3ccc(C(=O)O)cc3)s2)c1 | 92.8% (inactive) |
| Cc1cc(C(=O)NCCCc2ccccc2)no1 | 110% (inactive) |
| c1ccc(-n2ncc3c(N4CCCC4)ncnc32)cc1 | 115% (inactive) |
| CS(=O)(=O)n1nc(-c2ccco2)nc1N | 105% (inactive) |
| CN1CCN(c2ccc(NC(=O)c3ccc4c(c3)[nH]c(=O)n4Cc3ccc(F)cc3)cc2)CC1 | 98.7% (inactive) |
| Cc1nnc(CN(C)Cc2cn[nH]c2-c2ccc(-c3ccccc3)cc2)o1 | 114% (inactive) |
| COc1ccc(-n2c(C)nc3c(cnn3-c3ccccc3)c2=O)cc1 | 88.7% (inactive) |
| Cc1nc(-c2ccccc2)sc1C(=O)/C=C/c1ccccc1 | 105% (inactive) |
| Cc1ccc(-n2nc(C)c(/C=N/NC(=O)c3cccs3)c2Cl)cc1 | 106% (inactive) |

| Compound | activation (% of control) |
| --- | --- |
| CC(=O)c1ccc(NC(=O)c2ccc3c(Cl)c4c(nc3c2)CCCC4)cc1 | 113% (inactive) |
| COC(=O)c1sc(NC(=O)c2csc3c2CCCC3)nc1C | 149% (active) |
| CCCCN(CC)C(=S)Nc1ccc2nc3n(c(=O)c2c1)CCCCC3 | 91% (inactive) |
| COc1ccc2nc(NC(=O)[C@@H]3CCCN3C(=O)c3cccs3)sc2c1 | 103% (inactive) |
| CCc1ccc(NC2Nc3cc(C)nn3S2)cc1 (stereo unspecified) | 171% (active) |
| O=C(COC(=O)CC1CC2CCC1C2)NC(=O)NC1CCCC1 (stereo unspecified) | 101% (inactive) |
| CN(C)N(C)C(=O)C(O)(c1ccccc1)c1ccccc1 | 93.5% (inactive) |
| CN(C)S(=O)(=O)N1CCN(c2ccc([N+](=O)[O-])cc2)CC1 | 110% (inactive) |
| O=C(CS(=O)(=O)Cc1ccccc1)NCC1CCCO1 (stereo unspecified) | 94.5% (inactive) |
| CC(=O)OC(C(=O)NC1CCCCC1)c1ccccc1 (stereo unspecified) | 95.8% (inactive) |
| CCOC(=O)C1(Cc2ccccc2C(F)(F)F)CCN(C(=O)c2cc(C)n(C)n2)CC1 | 131% (active) |
| COc1ccccc1Nc1ncnc2c1oc1ccccc12 | 137% (active) |
| COc1cc([C@H](Cc2ccccc2)NC(C)=O)oc(=O)c1 | 96.8% (inactive) |
| Cc1nc2cc(NC(=O)NCc3ccccc3)ccc2o1 | 111% (inactive) |
| CCOc1cc2[nH]c(=O)n(Cc3ccc(C(=O)NCCCN4CCCC4=O)cc3)c(=O)c2cc1OCC | 92.1% (inactive) |
| CN=C(c1ccccc1)c1c(C)cccc1C | 93.1% (inactive) |
| O=C(Nc1ccc(Cl)cc1)C1c2cccc[n+]2CC(=O)N1Cc1ccc2c(c1)OCO2 (stereo unspecified) | 101% (inactive) |
| CC(C)(C)NC(=O)NC(=O)COC(=O)Cc1c(F)cccc1Cl | 113% (inactive) |
| Cc1ccc(COc2ccc(C(=O)NN)cc2)cc1 | 116% (inactive) |
| Cc1ccc(C(=O)Nc2ccc(C)c(S(=O)(=O)N(C)C)c2)s1 | 141% (active) |
| O=C(CN1CCN(c2ccc(O)cc2)CC1)NC1CCCc2ccccc21 (stereo unspecified) | 101% (inactive) |
| O=C(Nc1ccccc1Cl)/C(Cl)=C(\Cl)S(=O)c1ccccc1 (stereo unspecified) | 201% (active) |
| CC(C)Cc1cc(C(=O)Nc2cc(Br)ccc2O)no1 | 101% (inactive) |
| CCCCCC(=O)Nc1ccc(S(=O)(=O)Nc2ccc(Cl)nn2)cc1 | 102% (inactive) |
| O=C(Nc1ccccc1)c1ccc2c(c1)OCO2 | 110% (inactive) |
| C/C(=N\NC(=O)OC(C)(C)C)c1ccc[nH]1 | 130% (active) |

| Compound | activation (% of control) |
| --- | --- |
| CCOC(=O)N1CCN(c2cc(C)c([N+](=O)[O-])cc2F)CC1 | 77.6% (inactive) |
| Cc1ccc(NC(=O)OCc2cncs2)cc1 | 118% (inactive) |
| O=C(NC1CC1)c1cccc(Br)c1 | 98.5% (inactive) |
| COc1cc(SC)ccc1C(=O)NCCOc1ccccc1Cl | 141% (active) |
| CC(C)(C)OC(=O)N/N=C/c1ccc(C(=O)O)cc1 | 104% (inactive) |
| S=C(Nc1cccc(Br)c1)N1CCn2cccc2C1c1cccnc1 (stereo unspecified) | 90.5% (inactive) |
| N/C(=N\OC(=O)/C=C/c1ccccc1)c1ccc(Br)cc1 | 98.9% (inactive) |
| Cc1ccc(NC(=O)CC2C(=O)N(Cc3ccccc3)C(=S)N2NC(=O)c2cccc(F)c2)c(C)c1 (stereo unspecified) | 103% (inactive) |
| O=c1c2c(ncn1Cc1ccccc1)nc1n2CCC1 | 96.7% (inactive) |
| O=C(Cc1nn[nH]n1)NCCC1=CCCCC1 | 94.3% (inactive) |
| CS(=O)(=O)c1sc2nc(-c3ccccc3)cc(-c3ccccc3)c2c1N | 104% (inactive) |
| O=C(c1cccc(C(=O)N2CCc3ccccc32)n1)N1CCc2ccccc21 | 95.1% (inactive) |
| CCC(=O)Oc1cccc(C(=O)Nc2ccc(-c3nnc(-c4ccco4)o3)cc2)c1 | 104% (inactive) |
| Cc1ccsc1C(=O)N/N=C/c1ccc([N+](=O)[O-])cc1 | 146% (active) |
| Cc1occc1C(=O)N1CCCc2ccccc21 | 104% (inactive) |
| CCSc1nc(C)c(CCOc2cccc(C)c2)c(=O)[nH]1 | 102% (inactive) |
| COC(=O)N/N=C/c1ccc(/C=N/NC(=O)OC)cc1 | 103% (inactive) |
| CCCC(C)C(=O)NCc1ccncc1 (stereo unspecified) | 96.3% (inactive) |
| CC(C)CC(=O)N/C(N)=N/c1nc2ccccc2s1 | 123% (inactive) |
| CNC(=O)c1ccc(NC(=O)c2cccc(C(F)(F)F)c2)cc1 | 98.4% (inactive) |
| O=C(Cn1ncc(N2CCCC2)c(Br)c1=O)c1ccc(Cl)cc1 | 130% (active) |
| O=C(Nc1cccc(-c2nnc(-c3ccccc3)o2)c1)C1CCCO1 (stereo unspecified) | 120% (inactive) |
| COc1ccc(C2Nc3ccccc3C(=O)N2c2ccc(F)cc2)cc1Cn1nnc2ccccc21 (stereo unspecified) | 103% (inactive) |
| O=C(/C=C/c1ccco1)Nc1ccc(Oc2ccccc2)cc1 | 134% (active) |
| COC(=O)c1sccc1NC(=O)c1csc2c1CCCC2 | 106% (inactive) |
| COc1ccccc1-c1nnc(NC(=O)c2ccc3ncsc3c2)o1 | 122% (inactive) |

| Compound | activation (% of control) |
| --- | --- |
| COc1cc(/C=N\Nc2ccc([N+](=O)[O-])cn2)ccc1OCC(=O)O | 98% (inactive) |
| COc1cc(C)c(Cl)cc1S(=O)(=O)n1ccnc1 | 92.5% (inactive) |
| CC(=O)c1sc(NC(=O)c2cccc3ccccc23)nc1C | 114% (inactive) |
| C/C(=C\C(=O)c1ccc(Br)cc1)N1CCCCC1 | 105% (inactive) |
| O=C(NCc1ccncc1)NC12CC3CC(CC(C3)C1)C2 | 94.6% (inactive) |
| O=C1CSC(c2ccccc2)N1c1nc(-c2ccc(Cl)cc2Cl)cs1 (stereo unspecified) | 102% (inactive) |
| C/C(=N/Nc1ccc(Cl)cc1)c1cnnc(-c2ccccc2)n1 | 99.5% (inactive) |
| COc1ccccc1CNC(=O)c1ccc(SC)cc1OC | 109% (inactive) |
| COc1ccc(-n2c(C)cc(C(=O)CSc3nnc(-c4cccs4)o3)c2C)cc1 | 85.5% (inactive) |
| Cc1csc(NC(=O)CSc2ccc(-c3ccc(F)cc3)nn2)n1 | 112% (inactive) |
| CC1CN(CCOc2ccccc2[N+](=O)[O-])CC(C)O1 (stereo unspecified) | 101% (inactive) |
| NS(=O)(=O)c1ccc(CCNC(=O)CCCn2c(SCC(=O)N3CCCC3)nc3ccsc3c2=O)cc1 | 99.5% (inactive) |
| CCOC(=O)C1(CCOc2ccccc2)CCN(C(=O)c2cncs2)CC1 | 99.2% (inactive) |
| O=C(CSc1ccccc1)Nc1ccc(NC(=O)c2ccco2)cc1 | 109% (inactive) |
| O=C(CSCc1cccs1)N1CCCC1 | 129% (active) |
| COc1cccc(C(=O)Nc2nc3ccc(S(C)(=O)=O)cc3s2)c1 | 119% (inactive) |
| Cc1cc(C)n(-c2nnc(N3CCN(c4ccccc4)CC3)nn2)n1 | 104% (inactive) |
| O=C(COC(=O)Cn1cnc2ccccc21)Nc1cccc2c1C(=O)c1ccccc1C2=O | 104% (inactive) |
| O=C(CNC(=O)c1ccccc1)NCC(=O)OCC(=O)c1ccccc1 (Bz-Gly-Gly-OPac) | 101% (inactive) |
| c1ccc2[nH]c(-c3nc4ccccc4[nH]3)nc2c1 | 146% (active) |
| Cc1ccn(-c2cccc(-n3ccc(C)n3)n2)n1 | 135% (active) |
| Cc1ccc(Nc2nc(-c3ccc(O)cc3O)cs2)nc1 | 143% (active) |
| O=C1NC(c2ccc(-c3ccccc3[N+](=O)[O-])o2)C(C(=O)c2ccc(Cl)cc2)C(O)(C(F)(F)F)N1 (stereo unspecified) | 102% (inactive) |
